Measurements: PubChem BioAssay (NCI)
Where “and” joins values, the source holds several entries; their conditions need not be identical. Equal values may be shown once. Compounds without any hit were thinned out: in the full panel of roughly 83,000, 20% have a hit.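 Testing used 96-well plates and a 48-hour single-concentration exposure. Example: -40 means 40% of the starting cells died.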 Calls of active or inactive are those of the source. How the source made its calls: active means growth percent below 10; inactive means the rest.

Columns and labels:
Experiment in all cases: NCI-60 one-dose screen, 48 h (100 = growth as untreated, 0 = no growth, -100 = all killed)
MDA-MB-435 melanoma = details: 10 µM unless noted
SW-620 colon = details: 10 µM unless noted
MCF7 breast = system: MCF7 breast
HCT-116 colon = details: 10 µM unless noted
HCC-2998 colon = details: 10 µM unless noted
KM12 colon = details: 10 µM unless noted

| SMILES | growth (MDA-MB-435 melanoma) | growth (SW-620 colon) | growth (MCF7 breast; 10 µM) | growth (HCT-116 colon) | growth (HCC-2998 colon) | growth (KM12 colon) | growth (MCF7 breast; 2.5 µM) | growth (MCF7 breast; 25 µM) | growth (MCF7 breast; 100 µM) |
| --- | --- | --- | --- | --- | --- | --- | --- | --- | --- |
| CCC1(O)CC(OC2CC(N(C)C)C(OC3CC4OC5CC(=O)C(C)OC5OC4C(C)O3)C(C)O2)c2c(cc3c(c2O)C(=O)c2c(O)ccc(O)c2C3=O)C1C(=O)OC (centres undefined) | -94.1% (active) | -11.4% (active) | 2.21% (active) | -2.93% (active) | -89.9% (active) | -55.3% (active) | – | – | – |
| CC[C@@]1(O)C[C@H](OC2CC(N(C)C)C(OC3CC(O)C(OC4CCC(=O)C(C)O4)C(C)O3)C(C)O2)c2c(cc3c(c2O)C(=O)c2c(O)ccc(O)c2C3=O)[C@H]1C(=O)OC (some centres undefined) | -2.5% (active) | -1.19% (active) | 0.371% (active) | -58.7% (active) | -77.5% (active) | -14.9% (active) | – | – | – |
| CC1=C2C(=O)[C@H]3[C@@H](CC=C4C[C@@H](O)CC[C@@]43C)[C@@H]2CC[C@]12O[C@@H]1C[C@H](C)CN[C@H]1[C@H]2C | 98.2% (inactive) | 99.2% (inactive) | 91.6% (inactive) | 45.5% (inactive) | 141% (inactive) | 112% (inactive) | – | – | – |
| CC(=O)O[C@H]1C[C@@H]2OC3C=C(C)CCC3(C)[C@@]1(C)[C@@]21CO1 (some centres undefined) | -21.1% (active) and -27.5% (active) | 0.513% (active) and -7.31% (active) | -0.46% (active) and -15% (active) | -22.5% (active) and -18.6% (active) | -27.6% (active) and -20.3% (active) | -21.9% (active) and -43% (active) | – | – | – |
| CCOC(=O)C(NC(=O)C(Cc1ccc(N(CCCl)CCCl)cc1)NC(C)=O)C(C)C (centres undefined) | 101% (inactive) | 69.4% (inactive) | 61.9% (inactive) | 77.2% (inactive) | 73.2% (inactive) | 94.8% (inactive) | – | – | – |
| Cc1ccc(C(=O)OC(C(=O)O)C(OC(=O)c2ccc(C)cc2)C(=O)O)cc1 (centres undefined) (tested in a mixture with another compound) | 51.3% (inactive) | 53.4% (inactive) | 14.3% (inactive) | 22.1% (inactive) | 73% (inactive) | 58.9% (inactive) | – | – | – |
| COC1=C(C)C(=O)C2=C(C1=O)C(CO)N1C(C#N)C3CC4C(C1C2N1CCOC41)N3C (centres undefined) | -64.2% (active) | -28% (active) | -0.551% (active) | -33.7% (active) | -87.3% (active) | -60.8% (active) | – | – | – |
| Cc1c(N)nc([C@H](CC(N)=O)NC[C@H](N)C(N)=O)nc1C(=O)N[C@H](C(=O)N[C@H](C)[C@@H](O)[C@H](C)C(=O)N[C@H](C(=O)NCCc1nc(-c2nc(C(=O)NCCC[S+](C)C)cs2)cs1)[C@@H](C)O)C(OC1OC(CO)C(O)C(O)C1OC1OC(CO)C(O)C(OC(N)=O)C1O)c1cnc[nH]1 (some centres undefined) | 85.1% [2.5 µM] (inactive) | 83.4% [2.5 µM] (inactive) | – | 34.2% [2.5 µM] (inactive) | 5.84% [2.5 µM] (active) | 80.9% [2.5 µM] (inactive) | 52.9% (inactive) | 15.6% (inactive) and 0.932% (active) | – |
| CC[n+]1c(-c2ccccc2)c2cc(N)ccc2c2ccc(N)cc21 | -36% (active) | 17.9% (inactive) | – | 13.8% (inactive) | 6.95% (active) | 7.69% (active) | – | – | – |
| CC[C@](O)(C(=O)O)c1cc2n(c(=O)c1CO)Cc1cc3ccccc3nc1-2 | -81% (active) | -30% (active) | 1.99% (active) | -26.6% (active) | -61.6% (active) | -29.9% (active) | – | – | – |
| COc1ccccc1/C=C(/C)[N+](=O)[O-] | 79.2% (inactive) and 105% (inactive) | 49.8% (inactive) and 106% (inactive) | 7.37% (active) and 105% (inactive) | 44% (inactive) and 98.6% (inactive) | 103% (inactive) and 99% (inactive) | 70% (inactive) and 99.8% (inactive) | – | – | – |
| C[C@]12CC[C@H](O)CC1=CC[C@@H]1[C@@H]2CC[C@]2(C)C(=O)CC[C@@H]12 | 90.3% (inactive) | 110% (inactive) | 130% (inactive) | 91.6% (inactive) | 90.7% (inactive) | 97.1% (inactive) | – | – | – |
| COc1cccc2c1cc([N+](=O)[O-])c1c(C(=O)O)cc3c(c12)OCO3 | 93.1% (inactive) and 100% (inactive) | 79.5% (inactive) and 109% (inactive) | 38.2% (inactive) and 94% (inactive) | 72.4% (inactive) and 92.3% (inactive) | 47.7% (inactive) and -1.44% (active) | 84.6% (inactive) and 99.1% (inactive) | – | – | 15.3% (inactive) and 2.6% (active) |
